GRIN3A LBD mod: modulators (binders) of human NR3A ligand-binding domain; Tm shift relative to glycine control, % at 25 µM; NR3A LBD differential scanning fluorimetry, Tm shift; 0% = protein alone, 100% = glycine-bound protein; 340,000 compounds, 2.5% hits;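 active = melting temperature shift of at least 10% of the positive control shift, at one fixed dose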
SKN-1 inh: C. elegans SKN-1 inhibition; inhibition, % at 21.8 µM; C. elegans VP596 Pgst-4::GFP/RFP ratio, acrylamide-induced, 24 h; 360,000 compounds, 0.49% hits;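 active = interference check ratio from 0.5 to 1.5 plus GFP to RFP signal ratio inhibition reaching or exceeding a fixed threshold, cut at about 30% in these data, passing the limit was not always enough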
SMARCA2 act: SMARCA2 function activation, primary screen | MG213 cells, MMTV-luciferase reporter, dexamethasone, overnight | AID 652017 | activation, % at 9.1 µM | 370,000 compounds, 1% hits; in the data active = activation above about 7.8%;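 also: 0% = vehicle wells and 100% = reference activator wells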
esBAF inh: SWI/SNF esBAF complex inhibition; mouse ES cells, Bmi1-luciferase knock-in reporter, 24 h; 100% = twice the neutral-well signal; reporter increase, % at 12.5 µM; 350,000 compounds, 2% hits; in the data active = activation above about 40%;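 also: 0% = median of the plate's neutral control wells and 100% = double that signal; a rise in the Bmi1 reporter signal indicates esBAF inhibition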
Vif inh: HIV Vif inhibition; AID 602346; 340,000 compounds, 0.35% hits; HEK293T cells, Vif self-association by quenched fluorescence, imaging, 24 h; inhibition, % at 7.49 µM; in the data active = inhibition above about 50%, passing the limit was not always enough
NadD block: inhibitors of Staphylococcus aureus NadD | purified NadD enzyme, colorimetric absorbance read-out | inhibition, % at 20 µM | 360,000 compounds, 0.78% hits; in the data active = inhibition above about 26%
* = called active by the depositor; u = inconclusive; x = not tested or not shown. This is a sample that favours compounds with a hit; in the whole collection about 5.2% have one here.

SMILES	GRIN3A LBD mod	SKN-1 inh	SMARCA2 act	esBAF inh	Vif inh	NadD block
CCC(=O)Nc1cc2nn(-c3ccc(OC)cc3)nc2cc1C	0	4	6	-50	15	1
COc1ccccc1N1C(=O)S/C(=C\c2cc(C)n(C)c2C)C1=O	0	-1	3	x	3	6
O=C(COC(=O)c1n[nH]c2ccccc12)Nc1ccccc1F	1	-7	2	123*	6	-3
Cc1csc(SCc2nnc(-c3ccc(Cl)cc3)o2)n1	-4	15	6	60*	17	1
O=C(Cc1ccc(Cl)cc1)Nc1ccc(S(=O)(=O)Nc2cnc3ccccc3n2)cc1	10*	19	-3	x	17	3
Cc1ccccc1C(=O)O/N=C(\N)c1cccc([N+](=O)[O-])c1	-7	5	3	x	-1	-5
CN1C(=O)c2cc(NC(=O)Nc3ccccc3)ccc2OC[C@H]2O[C@H](CC(=O)O)CC[C@H]21	x	x	x	0	x	x
O=C(C[C@@H]1CC[C@H]2[C@@H](COC[C@H](O)CN2Cc2cccc(-c3ccncc3)c2)O1)N1CCCCC1	x	x	x	8	x	x
CO[C@@H]1CN(C)C(=O)c2ccc(NC(=O)Nc3ccc(Cl)cc3)cc2OC[C@@H](C)N(C(=O)Nc2c(C)noc2C)C[C@H]1C	x	x	x	-2	x	x
C[C@H](CO)N1C[C@H](C)[C@H](CN(C)C(=O)Cc2ccccn2)Oc2ncc(-c3ccc(F)cc3)cc2C1=O	x	x	x	-1	x	x
O=C(/C=C/c1ccc(F)cc1)N1CCc2ccccc2C1	1	29	4	48*	-6	-7
O=C(C[C@H]1C[C@H]2c3cc(NC(=O)Nc4ccccc4F)ccc3O[C@H]2[C@H](CO)O1)NCc1ccncc1	x	x	x	-2	x	x
O=C([C@@H]1[C@@H](CO)[C@@H]2Cn3c(ccc(C4=CCCC4)c3=O)[C@@H]2N1CC1CC1)N1CCCCC1	x	x	x	4	x	x
COc1cccc(CN(C)C[C@@H]2OCc3cn(nn3)CCCC(=O)N([C@H](C)CO)C[C@H]2C)c1	x	x	x	-5	x	x
CN(Cc1ccccc1)C(=O)c1[nH]cnc1C(=O)Nc1cccc(Cl)c1	-1	-10	2	45*	x	2
COC(=O)/C=C1\S/C(=N\N=C\CC(=O)OC)NC1=O	1	37*	1	x	-5	-7
C[C@@H]1CN([C@H](C)CO)C(=O)c2cccc(NC(=O)c3ccc(-c4nccs4)cc3)c2O[C@H]1CN(C)C(=O)NC1CCCCC1	x	x	x	7	x	x
CCOC(=O)c1nc(C)nc(Sc2n[nH]c(-c3cc(C(F)(F)F)cc(C(F)(F)F)c3)n2)c1C	13*	-8	0	2	5	-3
O=c1oc(C2(O)CCCCC2)cc2ccc(-c3ccc4[nH]ccc4c3)cc12	11*	-27	3	21	-10	9
CO[C@H](CN(C)S(=O)(=O)c1ccccc1)[C@@H](C)CN(Cc1ccccc1Cl)[C@@H](C)CO	x	x	x	-4	x	x
Cc1ccc(NC(=O)c2ccc(NCC3CCCO3)c([N+](=O)[O-])c2)cc1Cl (stereo not given)	-4	2	0	11	11	-2
CC=Cc1ccc2n(c1=O)C[C@H]1[C@H](CO)[C@@H](C(=O)NCCc3cn(C)cn3)N(C(=O)C3CCC3)[C@@H]21 (mixture of isomers)	x	x	x	-3	x	x
CCC(=O)Nc1nnc(CCc2ccccc2)s1	-1	2	0	12	0	6
O=Cc1ccc(OCC(=O)N2CCc3ccccc32)c(Br)c1	-2	17	-1	36	-12	6
COc1cccc(C(=O)NC(=S)Nc2ccc(N(C)C)cc2)c1	-1	2	3	61*	-12	-2
SMILES	GRIN3A LBD mod	SKN-1 inh	SMARCA2 act	esBAF inh	Vif inh	NadD block
COc1cccc2sc3cc(C#Cc4ccccn4)ccc3c(=O)c12	-4	3	4	u	-1	12
O=S(=O)(NCC(Nc1ccc(Cl)cc1)c1ccccc1)c1ccccc1 (stereo not given)	23*	4	-5	-4	-2	-6
O=C(NN1C(=O)C2C3CCC(O3)C2C1=O)c1ccc(Cl)cc1 (stereo not given)	-2	7	-2	-2	-7	-6
Nc1ncnc2c1ncn2[C@@H]1O[C@H](CNS(=O)(=O)c2cc(S(=O)(=O)c3ccccc3)cs2)[C@@H](O)[C@H]1O	15*	4	-3	-2	x	6
OC(c1ccccc1)c1nc(-c2ccc(Cl)cc2)cs1 (stereo not given)	x	26	2	31	-2	-4
Cc1noc(C)c1S(=O)(=O)Nc1ccc2c(c1)C(=O)N([C@H](C)CO)C[C@@H](C)[C@@H](CN(C)C(=O)NC1CCCCC1)O2	x	x	x	-2	x	x
O=C(O)C1CN(c2ncccc2[N+](=O)[O-])C1	-2	2	-2	3	-8	0
Cc1ccc(C(=O)Nc2ccc(S(=O)(=O)N3CCOCC3)cc2)cc1	8	10	0	0	14	-4
Cc1ccc(O)c(N=Cc2cc(Cc3ccccc3)cc([N+](=O)[O-])c2O)c1	-9	13	2	x	4	54*
CO[C@@H]1CN(C)C(=O)c2ccc(NC(=O)C3CCC3)cc2OC[C@H](C)N(C)C[C@H]1C	x	x	x	-2	x	x
C[C@H]1CCCCO[C@@H](CN(C)C(=O)Nc2ccc3c(c2)OCO3)[C@@H](C)CN([C@@H](C)CO)C(=O)c2cc(NS(C)(=O)=O)ccc2O1	x	x	x	-1	x	x
COc1cc(Cl)c(NS(=O)(=O)c2ccc(-c3ccc(=O)[nH]n3)o2)c(OC)c1	16*	0	0	5	12	6
CN1CCN(C(=O)C[C@H]2CC[C@H]3[C@@H](COc4ccc(NC(=O)C5CC5)cc4C(=O)N3C)O2)CC1	x	x	x	-2	x	x
CCOc1cc(CNC2CCCC2)cc(Cl)c1OCc1ccccc1	-1	56*	1	x	x	-11
Fc1ccc(NC(=S)Nc2cccnc2)cc1Cl	-1	-12	2	x	-4	-3
O=C(Nc1ccc2nc(-c3ccc4nc[nH]c4c3)[nH]c2c1)c1cccs1	29*	9	1	4	x	20
CCOc1cc(C(=O)Nc2nnc(C)s2)cc(OCC)c1OCC	3	-2	-2	8	-4	-7
O=C(NC(Nc1nc2ccc([N+](=O)[O-])cc2s1)(C(F)(F)F)C(F)(F)F)c1ccccc1Cl	13*	21	-6	x	-45	-1
Cc1ccc(/C=C/C(=O)c2ccccc2O)cc1	-12	8	0	x	-4	-2
c1csc(-c2csc(-c3cccs3)n2)c1	1	93*	0	53*	6	-5

High-throughput results from PubChem BioAssay.
